Screening data as filed in PubChem BioAssay.
Shown are actives, neighbours in structure and some others; about 11% of the full set was active somewhere.
Pf growth 48h: P. falciparum growth inhibition at 48 hours (one generation) | actives 5.9% (n = 310,000) | P. falciparum luciferase growth in erythrocytes, 48 h | Potency, µM (titrated, usually from 28.7 µM), inactives show top-dose activity change, negative = inhibition, hits mostly inhibitors; also: % is scaled to controls: 0 for no effect and ±100 for the full control effect
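Parasite viability was followed by luminescence of a genomically integrated firefly luciferase. Cultures held 0.1% parasitemia at 2% hematocrit (final), incubated under 5% CO2 at 37 C.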
NS1 function inh: blocks influenza NS1 protein function; Potency, µM (top dose mostly 46.1 µM), inactives show at the top dose activity, positive = more growth; actives 0.4% (n = 270,000); AID 2326; calls by dose curve; also: actives are rising curves; nearly all actives have a fitted effect of over 50% in size
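S. cerevisiae expressing influenza A NS1, grown in glucose, washed, then diluted 1:100 into pH 6.0 -URA galactose medium with 23 nl compound. Growth recovery read as OD600; NS1-free strain serves as control.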
Pf growth 96h: P. falciparum growth inhibition at 96 hour, primary screen for plastid delayed-death inhibitors | actives 6.9% (n = 320,000) | Potency, µM (series often up to 28.7 µM), without a hit: at the highest dose activity change, negative = inhibition, actives largely listed as inhibitors | P. falciparum luciferase reporter growth, 96 h; also: % is scaled to controls: 0 for no effect and ±100 for the full control effect
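Parasite growth measured via integrated firefly luciferase reporter in P. falciparum. Infected erythrocytes at 2% hematocrit, 0.05% parasitemia final were treated 96 hours at 37 C under 5% CO2, and luminescence was read.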
HCV inhibitor: HCV inhibition. Huh7.5.1 HCVcc-Cre infection, luciferase reporter, 44 h. Potency, µM (series often up to 41.8 µM), for the others: at the top dose activity change, negative = inhibition, most hits filed as inhibitors. actives 3.4% (n = 340,000); also: % is scaled to controls: 0 for no effect and ±100 for the full control effect
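HCVcc-Cre virus at an moi near 0.5 was added right after compound to cells cultured 4 h from seeding (1,000 cells/well). Luciferase activity was determined 44 h later, 15 min after substrate addition at RT.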
Vaccinia mCherry: inhibitors of vaccinia virus infection (mCherry reporter signal) | actives 0.63% (n = 310,000) | Potency, µM (series often up to 36.5 µM), inactives show at the highest dose activity change, negative = inhibition, most hits filed as inhibitors | AID 720579 | Vaccinia virus mCherry reporter infection, fluorescence; calls by dose curve; tested in A549 cells; also: % is scaled to controls: 0 for no effect and ±100 for the full control effect; nearly all actives have a fitted effect of over 35% in size
Vaccinia Venus: inhibitors of vaccinia virus (Venus reporter); AID 720580; actives 0.46% (n = 330,000); Vaccinia virus Venus reporter expression, fluorescence; Potency, µM (doses to about 36.5 µM), inactives show top-dose activity change, negative = inhibition, most hits filed as inhibitors; calls by dose curve; tested in A549 cells; also: % is scaled to controls: 0 for no effect and ±100 for the full control effect; nearly all actives have a fitted effect of over 30% in size
Active calls of the source: *; i = inactive; ? = inconclusive; · = no result given; ! = not active in a repeat. Unless noted, calls follow the shape of the dose curve; as a rule, active = well fitted inhibition curve with a large enough effect; inconclusive = small, poorly fitted or top-dose-only effect, or another doubt; inactive = no such curve, though single readings can be large or run the other way. Potency is read from the fitted curve at half-maximal effect.

SMILES | Pf growth 48h | NS1 function inh | Pf growth 96h | HCV inhibitor | Vaccinia mCherry | Vaccinia Venus
CCc1ccc(OCCCC(=O)Nc2ccc(N3CCOCC3)cc2)cc1 | -18% | 2% | 7.4µM* | -17% | · | ·
COc1ccc2c(c1)-c1c(sn(-c3ccc(OC)c(OC)c3)c1=S)C(C)(C)N2 | ? | -13% | 10µM* | 2.5µM* | -4% | -28%
COc1cccc(CN(C)CC(=O)Nc2cccc(C(F)(F)F)c2)c1OC | ? | · | ? | 10µM* | -2% | -11%
Cc1c(C(=O)N(C)C)c2cc(Cl)ccc2n1O | 8% | 6% | 31% | ? | ? | -11%
CCCCCCOc1ccc(CN2CCN(C)CC2)cc1 | 75% | 3% | -4% | 1.8µM* | · | ·
CCCCCCn1c2c(c(=N)c3c1CCC3)CCC2 | 0.21µM* | -34% | 21% | 10µM* | · | ·
CC(=O)c1cc(-c2ccc(F)cc2)n(CCC(=O)Nc2cccnc2)c1C | 9.3µM* | · | 17% | -1% | i | -19%
CC(CC(=O)Nc1ccc(S(=O)(=O)N2CCOCC2)cc1)c1ccccc1 (stereo not given) | 3.3µM* | -79% | 9% | -9% | -15% | 2%
C[C@@H]1CC=C[C@H]2[C@H]1C(=O)N(Cc1ccccc1)[C@H]2c1ccc(-c2ccc(F)cc2)cc1F | ? | -13% | ? | -11% | i | -19%
CCOc1ccc(C(=O)N2CCCC2)cc1OC | 26% | 4% | · | 19% | · | ·
O=C(c1ccccc1)c1ccc2nc(-c3ccc(NC(=O)c4ccccc4Br)cc3)[nH]c2c1 | ? | -35% | ? | 25µM* | -23% | -25%
CCCN1C[C@H](CSC)C[C@@H]2c3cccc4[nH]cc(c34)C[C@H]21 | ? | -3% | 10µM* | -22% | -18% | -8%
NS(=O)(=O)c1ccc(CNC(=O)CCCSc2ccccc2)cc1 | -9% | 7% | -3% | 33% | -5% | -2%
COc1ccccc1C(=O)NCCC(=O)N1CCN(S(=O)(=O)c2ccc(Cl)cc2)CC1 | ? | · | 13µM* | 12% | · | ·
CCN(CC)CCNc1nc(SC)nc2sc3c(c12)CCN(C)C3 | ? | 5% | ? | ? | ? | -10%
O=C(Nc1ccc2c(c1)CCC2)c1ccc(F)cc1 | -20% | -7% | -51% | ? | -26% | -19%
COc1ccccc1CNC(=O)C(NC(=O)Nc1ccccc1)C(C)C (stereo not given) | 12% | -1% | 21% | 6% | -6% | 3%
COc1ccccc1CNC(=O)CS(=O)(=O)Cc1ccccc1 | 9% | 3% | 2.6µM* | 9% | i | -9%
CC(=O)Nc1sc(N/N=C\c2ccc(O)cc2)nc1-c1cccs1 | 18% | 3% | 8% | 7% | · | ·
O=c1c2c(ncn2C2CCCC2)n(Cc2ccccc2)c(=O)n1CCOc1ccc(Br)cc1 | 13µM* | 24% | 13µM* | ? | -2% | -5%
CN1[C@@H]2CC[C@H]1CC(OC(=O)C(O)c1ccccc1)C2 (stereo not given in full) | -10% | · | 2% | 1% | -1% | -5%
COc1ccc(Cl)cc1NC(=S)Nc1ccccc1C | 12% | 1% | ? | 20% | 8% | -1%
Cc1ccnc(NC(=O)c2ccc([N+](=O)[O-])s2)c1 | ? | -2% | 7.4µM* | 3.5µM* | · | ·
COc1cc(OC)c(N(C)S(=O)(=O)c2cccc(C(=O)OCC(=O)c3c[nH]c4ccccc34)c2)cc1Cl | 1.9µM* | ? | ? | ? | -25% | -25%
COc1ccc(CC(=O)Nc2ccc(-c3nnc(-c4ccccc4)o3)cc2)cc1OC | -5% | ? | · | 6% | i | -6%
CC(C)C[C@@]12C(=O)N(c3cccc(F)c3)C(=O)N1[C@H](c1ccc(Br)cc1)[C@@H]1C(=O)N(C(C)(C)C)C(=O)[C@@H]12 | 13µM* | · | 5.2µM* | -2% | -5% | -25%
O=C(CN1CCC(C(=O)c2ccc(F)cc2)CC1)Nc1ccc(F)cc1 | ? | -12% | ? | 10µM* | ? | ?
CCOC(=O)C1CCCN(C(=O)c2cc3c(C)nc4ccccc4c3o2)C1 (stereo not given) | ? | -38% | ? | ? | · | ·
Cc1cc(C(=O)CSc2nc3ccc(Cl)cc3[nH]2)c(C)n1C | ? | -66% | ? | ? | · | ·
